According to PubChem BioAssay AID1347075 (National Center for Advancing Translational Sciences (NCATS), 2019):
The whole screen tested about 400,000 compounds, of which about 5,500 (1.4%) were called active. A call without a number means that no potency is given here. Another 9% or so got no clear call; they are omitted. Calls follow the shape of the dose curve; as a rule, active = well fitted cell-killing curve with a large enough effect; inconclusive = small, poorly fitted or top-dose-only effect, or effect the other way; inactive = flat fitted curve, though single readings scatter. The sample as a whole holds a higher share of actives than the screen did.

Assay: qHTS assay for MDR1-selective chemotherapeutics: Primary screen using the parental adenocarcinoma cell KB-3-1; also: nearly all actives have a fitted effect of over 60% in size
Conditions: KB-3-1 viability, CellTiter-Glo ATP luminescence, 72 h; series mostly up to 46.1 µM
Method in brief: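 72 h, 37 °C compound treatment of KB-3-1 parental cells; CellTiter-Glo added, 10 min, luminescence read. Data corrected against DMSO-only plates and normalized before curve fitting.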
Potency is read from the fitted curve at half-maximal effect.

Compound	Potency
COc1ccc(S(=O)(=O)n2nc(C)c(S(=O)(=O)N3CCCCCC3)c2C)cc1	inactive
Cc1cc(=O)oc2cc(OCC3CC(c4ccccc4Cl)=NO3)ccc12 (stereo unspecified)	1.3 µM (active)
Cc1cccc(CC(=O)N2CC(=O)Nc3ccc(F)cc3C2c2ccccc2)c1 (stereo unspecified)	inactive
Cc1ccc2nc(-c3ccco3)c(Cc3cccc(Cl)c3)n2c1	inactive
C/C(=N/NC(=O)CCc1ccccc1)c1ccco1	inactive
COC(=O)c1sc2ncccc2c1-n1c(C)ccc1C	inactive
O=C(COC(=O)c1ccccc1O)NCc1ccco1	inactive
CN(CCOc1ccc(CC2SC(=O)NC2=O)cc1)c1ccccn1 (stereo unspecified)	inactive
COc1ccc(CN2CCOC2=O)cc1OC	inactive
Cc1ccc(Cn2cc(CN3CC(N4CCN(C)CC4)CS3(=O)=O)nn2)cc1 (stereo unspecified)	inactive
COC(=O)C1C(=O)NCC1c1ccc(C)cc1 (stereo unspecified)	inactive
CCOCCOC(=O)C1=C(C)NC(=O)NC1c1ccc2c(c1)OCO2 (stereo unspecified)	inactive
CCc1ccc(NC(=O)c2cc3c(=O)n(Cc4cccnc4)ccc3nc2C)cc1	inactive
Cc1ccc(C(=O)Nc2ncccc2C)cc1S(=O)(=O)N1CCOCC1	inactive
NS(=O)(=O)c1ccc(NC(=O)COc2ccc(S(=O)(=O)NC3CCCCC3)cc2)cc1	inactive
CCOC(=O)c1cccc(NC(=O)CCOc2ccccc2)c1	inactive
COc1ccccc1CCNC(=O)C(=O)NCCC1CCCCN1S(=O)(=O)c1cccs1 (stereo unspecified)	inactive
COc1ccccc1/C=N\Nc1cc(C)nc(-n2nc(C)cc2C)n1	7.31 µM (active)
CCN(CC)c1ccc(/C=N/NC(=O)c2cnccn2)c(O)c1	0.731 µM (active)
CCS(=O)(=O)N1CCc2cc(C(=O)NCc3ccc(OC)cc3)ccc21	inactive
O=C(CCNC(=O)c1ccc(Cl)cc1)NC1CCCc2ccccc21 (stereo unspecified)	7.31 µM (active)
CCCn1nc(C(=O)Nc2ccc3nc(C)sc3c2)c2ccccc2c1=O	inactive
O=C(Nc1ccccc1Cl)c1ccccc1S(=O)(=O)c1ccccc1[N+](=O)[O-]	inactive
CC(C)CC(=O)NCC(c1ccc2c(c1)OCO2)N1CCN(c2ccc(F)cc2)CC1 (stereo unspecified)	inactive

Compound	Potency
CCc1cnc2c(c1SCC(=O)c1ccccc1)c(=O)n(C)c(=O)n2C	inactive
O=C(CN1c2ccccc2S(=O)(=O)c2ccccc21)Nc1cccc(C(F)(F)F)c1	inactive
CCOc1cc(NC(=O)CCl)c(OCC)cc1NC(C)=O	18.4 µM (active)
CC(C)c1cc(C(=O)O)n[nH]1	inactive
Cc1cc(-c2ccc(S(=O)(=O)N3CCN(c4cccc(C(F)(F)F)c4)CC3)s2)on1	inactive
CCSc1ncc(Cl)c(C(=O)Nc2c(C(=O)c3ccccc3)oc3ccccc23)n1	inactive
COc1ccc(-c2cc(NC=O)c3ncc(-c4cc(OC)c(OC)c(OC)c4)n3c2)c(OC)c1	1.3 µM (active)
COC(=O)C1=C(Nc2ccc(C)cc2)C=C(C)C(C(=O)OC)C1c1ccc(F)cc1 (stereo unspecified)	11.2 µM (active)
CCOC(=O)CCP(=O)(O)C(O)(c1ccccc1)c1ccccc1	inactive
N#Cc1ccc(-c2cccs2)nc1SCc1ccc(Br)cc1	inactive
COc1ccccc1NC1=NC(c2ccc(Cl)cc2)N=C(N)N1 (stereo unspecified)	3.66 µM (active)
CCCS(=O)(=O)N1CCC(n2c(C(F)(F)F)nc3cccnc32)CC1	inactive
Cc1cc(=O)n(CC(=O)Nc2cccc([N+](=O)[O-])c2)c(-n2nc(C)cc2C)n1	inactive
COc1ccc(N2CCN(C(=O)C3CCCN(C(=O)c4cc5sccc5n4C)C3)CC2)cc1 (stereo unspecified)	inactive
COc1ccccc1N1CCN(C(=O)c2cc(=O)c3cc(C)cc(C)c3o2)CC1	0.206 µM (active)
Cc1ccccc1NC(=S)N(CCCN1CCOCC1)Cc1cccs1	inactive
CN(C(=O)c1cccc(OC2CCN(S(=O)(=O)N(C)C)CC2)c1)C1CCOC1 (stereo unspecified)	inactive
COc1ccc(C2C(C#N)=C(/N=C/N3CCOCC3)OC3=C2C(=O)CC(C)(C)C3)cc1OC (stereo unspecified)	inactive
Cc1ccc(OCC(=O)Nc2ccc3oc(=O)ccc3c2)cc1C	inactive
Cc1cc(Cl)ccc1OCC(=O)N(Cc1ccc(N(C)C)cc1)C1CCS(=O)(=O)C1 (stereo unspecified)	inactive
Cc1cccc(Cn2c(SCc3ccc(C(=O)N4CCC(C)CC4)cc3)nc3ccncc32)c1	23.1 µM (active)
CC(C)OC(=O)CN1C(=O)C(=O)c2ccccc21	18.4 µM (active)
COc1cc(NC(=O)c2cc(C3CC3)nc3c2c(C)nn3-c2ccccc2)cc(OC)c1	inactive
CCC(O)CNc1nc(-n2nc(C)cc2C)nc2sc3c(c12)CC(C)(C)OC3 (stereo unspecified)	inactive

Compound	Potency
COc1cc(C(=O)NCC(c2ccc(Cl)cc2)N2CCOCC2)cc(OC)c1OC (stereo unspecified)	inactive
CCOC(=O)C/C(C)=N\Nc1ccc([N+](=O)[O-])cc1[N+](=O)[O-]	inactive
CC1=NNC(=O)C1CCC(=O)N/N=C\c1ccc(Cl)c(Cl)c1 (stereo unspecified)	inactive
O=C(N/N=C/c1ccc(Cl)c(Cl)c1)c1ccc2nc[nH]c2c1	18.4 µM (active)
Oc1ccc2ccccc2c1N=Nc1nccs1	14.6 µM (active)
COc1ccc(N2CCN(S(=O)(=O)c3ccc4c(c3)CC(=O)N4)CC2)cc1	inactive
Cc1cn(C)c(CC(=O)NCc2ccccc2)c1C(=O)O	inactive
N#C/C(=C\c1cccc(F)c1)c1nc(-c2cc3c(ccc4ccccc43)oc2=O)cs1	inactive
CCS(=O)(=O)N1CCc2cc(C(=O)N3CCN(c4ccccc4OC)CC3)ccc21	14.6 µM (active)
CCCn1nnc2sc3c(c2c1=O)CCC(C)C3 (stereo unspecified)	inactive
Cc1cc(C)cc(NC(=O)CCS(=O)(=O)c2cc3c4c(c2)CCN4C(=O)CC3)c1	inactive
CC(=O)c1ccc(N2CCN(c3nc4c(S(=O)(=O)c5ccccc5)nnn4c4ccc(Cl)cc34)CC2)cc1	inactive
CC(=O)c1ccc(NS(=O)(=O)c2ccc(-c3cc(C)no3)s2)cc1	inactive
COC(=O)c1ccc(S(=O)(=O)N2CCc3ccccc3C2)cc1	inactive
COc1ccc(OC)c(NC(=O)Cn2c(=O)n(Cc3ccccc3)c(=O)c3ccccc32)c1	inactive
Cc1ccc2cccc(NC(=O)c3ccc(OC(C)C)cc3)c2n1	inactive
COc1cc(C(=O)N2CCN(C(=O)COc3cccc(C)c3)CC2)cc(OC)c1OC	inactive
O=C(CN1C(=O)S/C(=C\c2ccccc2Cl)C1=O)NC1C=CS(=O)(=O)C1 (stereo unspecified)	inactive
CCOC(=O)c1ccc(NC(=O)c2c(NCc3cccc(OC)c3)sc3c2CCC3)cc1	inactive
CSc1nc(Nc2ccc(F)cc2)cc(-c2ccccc2)n1	inactive
COc1cccc(C(=O)NC2(C(F)(F)F)C(=O)Nc3c2c(=O)[nH]c(=O)n3-c2ccc(C)cc2)c1 (stereo unspecified)	inactive
O=C(Nc1ccc(-c2nc3ccccc3[nH]2)cc1)c1ccncc1	inactive
Cc1cc(Cl)ccc1NC(=S)N1CCC(C(N)=O)(N2CCCCC2)CC1	inactive
CNC(=O)CN1C(=O)c2cccnc2Sc2ccccc21	inactive

Compound	Potency
CCOC(=O)c1cc2cc(C)ccc2[nH]1	inactive
CC(=O)Nc1ccc(Nc2c3ccccc3nc3ccccc23)cc1	4.61 µM (active)
CSc1nnc(NC(=O)c2nc(S(=O)(=O)Cc3ccc(C)cc3)ncc2Cl)s1	16.4 µM (active)
C=C1C=C(C(F)F)n2ncc(C(=O)NCCc3ccccc3OC)c2N1	inactive
C/C(=N/Nc1ccc(Cl)cc1)c1cnnc(-c2ccccc2)n1	inactive
COC(=O)c1scc(-c2ccc(C)cc2)c1S(=O)(=O)Nc1cc(Cl)c(OC)cc1OC	inactive
CC(=O)c1cccc(-c2cnc3c(NC=O)cc(-c4ccccc4Oc4ccccc4)cn23)c1	inactive
O=C(NCc1ccc2c(c1)OCO2)c1cc([N+](=O)[O-])ccc1N1CCOCC1	5.17 µM (active)
COc1ccc2ncc3c(-c4ccc(C)c(C)c4)nn(CC(=O)NC4CCCC4)c3c2c1	inactive
Cc1ccc(F)cc1S(=O)(=O)N1CCC(c2nc3ccccc3s2)CC1	inactive
O=C(Nc1ncc([N+](=O)[O-])s1)C1COc2ccccc2O1 (stereo unspecified)	16.4 µM (active)
Nc1cc(N2CCCCCC2)c2nonc2c1[N+](=O)[O-]	11.6 µM (active)
ClC/C=C/C[n+]1ccccc1Cl	inactive
CCC(C(=O)Nc1cc(OC)ccc1OC)n1c(=O)c(C(F)(F)F)nc2ccccc21 (stereo unspecified)	inactive
CCOC(=O)c1c(C)[nH]c(C)c1C(=O)COC(=O)/C=C/c1cccc([N+](=O)[O-])c1	inactive
COc1ccccc1NC(=O)C1=C(C)Nc2ncnn2C1c1sccc1C (stereo unspecified)	inactive
COc1cc(/C=C2\Oc3ccc(C#Cc4ccc(O)cc4)cc3C2=O)cc(OC)c1	16.4 µM (active)
CC(=O)Nc1cccc(-c2cc(NC(C)=O)c3ncc(-c4ccccc4)n3c2)c1	inactive
CC1(C)C=Cc2c(ccc(C(=O)/C=C/c3ccccc3)c2O)O1	inactive
CCOc1ccc(N(CC)C(=O)c2cc3c(=O)oc4ccccc4c3s2)cc1	inactive
CCC(=O)Nc1c(C(=O)N2CCN(c3ccc(F)cc3)CC2)oc2ccccc12	inactive
COc1cc(Cl)ccc1Nc1ncc(C(=O)N2CCN(c3ccccc3OC)CC2)c2ccccc12	inactive
CCc1nc(C)ccc1OCC(=O)N(CC)CC	inactive
Brc1ccccc1/C=N/Nc1nc2ccccc2o1	inactive
